Rows were chosen to be rich in hits. Some 3.5% of all compounds tested hit in one or more screens of this group.
TEAD-YAP inh = TEAD-YAP interaction inhibition, primary screen, TEAD-YAP interaction inhibitor project, luminescence, HEK-TIYL cells; TEAD-Gal4/YAP UAS-luciferase luminescence; 640,000 tested, 1.4% active; inhibition, % at 9.12 µM; in the data active means inhibition above about 32%
MITF primary = MITF inhibitors, primary screen, biochemical, AlphaScreen, human | 650,000 tested, 0.91% active | inhibition, % at 2.6 µM | AlphaScreen MITF homodimerization, bead proximity signal | AID 1259374, 2018 | Microphthalmia-associated transcription factor (Homo sapiens), O75030; in the data active means inhibition above about 50%
GPR151 ag = activators of human GPR151, primary screen, cell-based, PathHunter beta-arrestin, luminescence. G-protein coupled receptor 151 (Homo sapiens), Q8TDV0. PathHunter beta-arrestin GPR151 cells. activation, % at 11.2 µM. 650,000 tested, 1% active. AID 1508602, 2020; in the data active means activation above about 4.9%
FBW7 act = FBW7 E3 ligase activators, primary screen, biochemical, AlphaScreen, human; F-box/WD repeat-containing protein 7 (Homo sapiens), Q969H0; AlphaScreen FBW7–phospho-cyclin E peptide binding, activator screen; normalized activity (activation), % at 26.1 µM; 650,000 tested, 0.13% active; in the data active means normalized activity above about 1.9%;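 further: purified mutant Fbw7 with reduced substrate affinity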
GPR151 confirm = GPR151 activators, triplicate retest, confirmation, cell-based, PathHunter beta-arrestin, luminescence | 6,700 tested, under 10 active | activation, % at 11.2 µM | GPR151 PathHunter beta-arrestin cells, 90 min; % of EA-reagent control over plate median | shares compounds with GPR151 ag;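 active means mean percent activation across replicates above the confirmation screen cutoff of 4.91%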
GPR119 ag = GPR119 activators in beta-arrestin cells, counter-screen for GPR151 activator project, cell-based, PathHunter beta-arrestin, luminescence, triplicate. shares compounds with GPR151 ag. 90 min; 0 = compound-well median, 100 = enzyme-acceptor control. activation, % at 11.2 µM. 6,700 tested, 0.3% active. AID 1508611, 2020;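 active means mean percent activation in the counterscreen above 29.09%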;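 further: counterscreen on off-target GPR119 to flag nonselective hits from the GPR151 activator screen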
Target sequence (Q8TDV5 whole entry, looked up): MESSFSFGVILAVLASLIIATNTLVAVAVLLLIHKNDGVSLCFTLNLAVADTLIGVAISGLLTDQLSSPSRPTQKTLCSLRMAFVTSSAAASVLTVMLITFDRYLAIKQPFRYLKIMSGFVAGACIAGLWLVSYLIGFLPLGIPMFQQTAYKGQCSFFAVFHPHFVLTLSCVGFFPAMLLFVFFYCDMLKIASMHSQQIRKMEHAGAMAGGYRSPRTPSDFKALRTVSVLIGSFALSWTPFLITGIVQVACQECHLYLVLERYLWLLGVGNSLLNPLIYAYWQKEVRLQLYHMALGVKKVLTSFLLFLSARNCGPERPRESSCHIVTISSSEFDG
Numbers stand for hits; . = inactive; / = not tested or not shown; ! = repeats disagree.

SMILES | TEAD-YAP inh | MITF primary | GPR151 ag | FBW7 act | GPR151 confirm | GPR119 ag
COc1cc(C2Nc3ccccc3NC3=C2C(=O)CC(c2ccc4c(c2)OCO4)C3)ccc1OC(C)=O (centres undefined) | . | . | 17 | . | . | .
Cc1cnc(Nc2ccc(N3CCOCC3)cc2)nc1NCc1cccnc1 | . | . | . | . | / | /
COc1cccc(CC(=O)N2CCc3nc(-c4ccccc4)c4c(c3C2)CO[C@@H](C)C4)c1 | / | . | 6.8 | . | . | .
COCCN=c1scc(-c2ccco2)n1/N=C/c1ccc(O)c(O)c1O | . | . | . | . | / | /
CC(C)OC(=O)CCC/C=C\C[C@@H]1[C@@H](/C=C/[C@@H](O)CCc2ccccc2)[C@H](O)C[C@@H]1O | / | . | 5.4 | / | . | .
COc1ccccc1OC1OC2COC(c3ccco3)OC2C(O)C1NC(C)=O (centres undefined) | . | . | 15 | . | . | .
CN1CCN(CCCOc2ncc(Nc3ncc(-c4ccc(C(F)(F)F)c(F)c4)nc3C(N)=O)cn2)CC1 | / | / | 6.9 | / | . | .
COc1ccc(-c2nc(N3CCC(C)CC3)c3ccccc3n2)cc1OC | . | . | . | . | / | /
CCN(CC)S(=O)(=O)c1ccc(N=Cc2c(O)[nH]c(=S)[nH]c2=O)cc1 | . | . | . | . | / | /
COCCNc1nc2ccccn2c(=O)c1/C=C1\SC(=S)NC1=O | . | . | 5.0! | . | . | .
Cc1cccn2c(CN(C)CCC3CCOCC3)c(C(=O)N(C)CCc3ccccc3)nc12 | . | . | 6.2 | . | . | .
CCC(Sc1nc2cc3c(cc2c(=O)n1CCCCCC(=O)NCc1ccc(OC)cc1)OCO3)C(=O)NCc1ccco1 (centres undefined) | . | . | 5.0 | . | . | .
COc1cc(CN2CCNC(=O)C2CC(=O)N(C)Cc2ccno2)cc(OC)c1 (centres undefined) | . | . | 6.1 | . | . | .
Cc1cc(S(=O)(=O)NCc2ccncc2)c(C)cc1Cl | . | . | . | . | / | /
O=C1NC(=S)NC(=O)C1=Cc1cccc(OC(=O)c2ccc(Cl)cc2)c1 | . | . | 5.9 | . | . | .
Cc1ccc(NC(=O)CSc2nc(-c3cccs3)cc(-c3ccc(F)cc3)c2C#N)c(I)c1 | . | . | . | . | / | /
Fc1ccccc1CN1CCN(C2CCCC2)CC1 | . | . | . | . | / | /
O=C(NCC1CCC2(CCN(Cc3cccn3-c3ccccn3)CC2)O1)c1ccccc1 (centres undefined) | . | . | . | . | / | /
C=CCOc1ccc(Cl)cc1CNCCNC(=O)c1nonc1N | . | . | . | . | / | /
CCOc1ccc(CCNC(=O)c2cn(-c3ccc(OC)cc3)c(=O)c3ccccc23)cc1 | . | . | 7.0 | . | . | .
O=C(Nc1ccc(Cl)cc1[N+](=O)[O-])c1cc2ccccc2cc1O | . | . | . | . | / | /
CCOC(=O)c1c(-c2ccc(F)cc2)csc1NC(=O)CSc1ncnc2sc3c(c12)CCC3 | . | . | . | . | / | /
CCOC(=O)/C(C#N)=N/Nc1ccc2c(c1)OCCO2 | . | . | . | . | / | /
O=C(NCCn1cc(SCC(=O)N2CCN(c3ccccc3)CC2)c2ccccc21)c1ccc(F)cc1 | . | . | . | . | / | /
O=C1CCCC2=C1C(c1ccc(O)c(Cl)c1)C1=C(CCCC1=O)O2 | 34.5 | . | 7.4 | . | . | .
SMILES | TEAD-YAP inh | MITF primary | GPR151 ag | FBW7 act | GPR151 confirm | GPR119 ag
Cc1cc(C(=O)N/N=C/c2ccccc2F)n[nH]1 | . | . | 9.8 | . | . | .
CCOc1c(Br)cc(C2C(C(=O)N3CCOCC3)=C(C)NC3=C2C(=O)CCC3)cc1OC (centres undefined) | . | . | 6.2 | . | . | .
CN(Cc1nc(-c2cccnc2)no1)S(=O)(=O)c1ccc2ccccc2c1 | . | . | 5.1 | . | . | .
CCC(C)c1ccccc1NS(=O)(=O)Cc1ccccc1 (centres undefined) | . | . | 5.8 | . | . | .
COc1ccc(C(=O)Nc2ccc(S(=O)(=O)NC(C)C)cc2)cc1Br | . | . | . | . | / | /
COc1cc2cc(C#N)c(SCC(=O)NCc3cccs3)nc2cc1OC | . | . | . | . | / | /
Cc1c(C(=O)Nc2ccc(C(F)(F)F)cc2)sc2ncn(CC(=O)N3CCCCC3)c(=O)c12 | . | . | . | . | / | /
Cc1nc(N2CCOCC2)nc2c1CCC2 | . | . | 10 | . | . | .
O=C(O)COc1ccc(N2C(=O)c3ccccc3C2=O)cc1 | . | . | . | . | / | /
O=C(CN(c1ccccc1)S(=O)(=O)c1ccccc1)N1CCN(c2ccccc2)CC1 | . | . | . | . | / | /
CCOC(=O)c1sc(N/C(=C/C(=O)c2ccccc2)C(=O)O)cc1C | . | . | 9.0 | . | . | .
COc1ccc(NC(=O)Nc2c3c(nn2C(C)(C)C)CSC3)cc1 | . | . | 5.5 | . | . | .
COc1ccccc1N/N=C(\C)c1ccc([N+](=O)[O-])o1 | . | . | 5.7 | . | . | .
CCCC(=O)N(Cc1ccccc1)c1nc2cc(OC)ccc2s1 | . | . | . | . | / | /
OCCC1CN(Cc2ccc3ncccc3c2)CCN1C1CCCC1 (centres undefined) | . | . | . | . | / | /
CN1CCN(Cc2cn[nH]c2-c2ccc(Cl)cc2)CC1 | . | . | . | . | / | /
O=C(O)c1cccc(OCc2ccccc2)c1 | . | . | . | . | / | /
CC(=O)c1[nH]c(C)c(C(=O)Nc2cccc(C(F)(F)F)c2)c1C | . | . | . | . | / | /
O=C(CCN1C(=O)C2C3C=CC(C3)C2C1=O)N1CCN(c2ccccc2F)CC1 (centres undefined) | . | . | 5.1 | . | . | .
FC(F)(F)c1cccc(CNc2cc(Nc3nccc4ccccc34)ncn2)c1 | . | . | 6.7 | . | . | .
Cc1ccc(CNc2nc3c(C)cccn3c(=O)c2/C=C2\SC(=S)N(C)C2=O)cc1 | . | . | . | . | / | /
CN(Cc1ccccc1)c1ccnc2c(-c3ccc(O)cc3)cnn12 | 72.8 | . | 5.0 | . | . | .
CC(C(=O)O/N=C(\N)c1ccncc1)c1ccc([N+](=O)[O-])cc1 (centres undefined) | . | . | 21 | . | . | .
COc1ccc(Cl)cc1NC(=O)CN(c1cccc(Cl)c1)S(C)(=O)=O | . | . | 6.8 | . | . | .
COc1cc(N(C)C)c([N+](=O)[O-])cc1C(=O)NCCN1CCN(c2ccccc2)CC1 | . | . | 5.8 | . | . | .
COc1ccc(-c2nc3n(n2)C(c2ccc(OC)cc2OC)C(C(N)=O)=C(C)N3)cc1 (centres undefined) | . | . | 7.4 | . | . | .

Screening data from PubChem BioAssay.
